Data from PubChem BioAssay (Tox21).
The source made the active and inactive calls. A call without a number means that no potency is given here. Calls follow the shape of the dose curve; as a rule, active = well fitted cell-killing curve with a large enough effect in the repeat runs; inconclusive = weak or mixed curves, or effect the other way; inactive = flat fitted curve, though single readings scatter.

Assay: qHTS assay to identify small molecule HDAC inhibitors - cell viability counter screen (AID 1259365); also: nearly all actives have a fitted effect of over 50% in size
Details: HCT-116 viability, CellTiter-Glo ATP luminescence, 2 h; series mostly up to 92.4 µM
Excerpt: U.S. Tox21 Program National Center for Advancing Translational Sciences [NCATS] NIH Chemical Genomics Center [NCGC] U.S. Environmental Protection Agency [EPA] National Institutes of Environmental Health Sciences [NIEHS] National Toxicology Program [NTP] U.S. Food and Drug Administration [FDA] Tox21 Assay Overview: Histone deacetylases (HDACs) are a group of epigenetic enzymes that regulate gene expression by histone deacetylation. HDACs are capable of introducing epigenetic modifications and such aberrations contribute to the onset and progression of several human diseases, thus making HDACs a popular therapeutic target. For identifying endogenous class I/II HDAC inhibitors a homogenous, luminogenic HDAC I/II cell based assay was used to measure the relative activity of class I and II HDACs from cells. Wild type HCT-116 cells were used to screen Tox21 compound libraries for identifying class I/II HDAC inhibitors.
Tox21 Assay Protocol Summary: HCT-116 cells were dispensed at 1,500 per well in 5uL of culture medium into white solid bottom 1536-well plates (Greiner Bio-One, Monroe, NC) using a Multidrop Combi (Thermo Scientific, Waltham, MA) dispenser. The assay plates were incubated at 37 C and 5% CO2 for an overnight, and then 23nL of compounds dissolved in DMSO and positive control were transferred using a Pintool station (Wako, San Diego, CA). The assay plates were incubated at 37C and 5% CO2 for 2hr. After compound treatment, 4uL of CellTiter-Glo reagent (Promega Corporation, Madison, WI) was added to each well of the assay plates using Flying Reagent Dispenser (FRD, Aurora Discovery, San Diego, CA) and incubated the assay plates at room temperature for 30min. The luminescence signal was quantified using a ViewLux plate reader (Perkin Elmer, Shelton, CT).

SMILES	Potency
CC/C=C(\C(=O)N[C@@H]1C(=O)N2C(C(=O)OCOC(=O)C(C)(C)C)=C(COC(N)=O)CS[C@H]12)c1csc(N)n1	inactive
O=C1O[C@H]([C@H](O)CO)C(O)=C1O	inactive
CCCCCCCCO	inactive
CCCCCNCCCCC	inactive
Brc1ccc(Oc2ccc(Br)cc2)cc1	inactive
CC1=CC(=O)CC(C)(C)C1	inactive
OCc1ccc(Cl)cc1Cl	inactive
O=C(O)Cc1c[nH]c2ccccc12	inactive
Nc1cccc(N)n1	inactive
CC(C)(C)NC[C@H](O)COc1nsnc1N1CCOCC1	inactive
NC(=O)c1ncn([C@@H]2O[C@H](CO)[C@@H](O)[C@H]2O)n1	inactive
c1cnc2c(c1)ccc1cccnc12	inactive
CC(O)CNCC(C)O (stereo not given)	inactive
C=C(CC(=O)O)C(=O)O	inactive
N#CCC(=O)O	inactive
NC(N)=S	inactive
CCCCCCCCCCCC(=O)N(C)CC(=O)O	inactive
CC/C(C)=N/O	inactive
OB(O)O	inactive
O=c1n(CCCN2CCN(c3cccc(Cl)c3)CC2)nc2ccccn12	inactive

SMILES	Potency
COc1ccc(N)c(OC)c1	inactive
CC(=O)OC(C)(C)C1CC=C(C)CC1 (stereo not given)	inactive
COCN(COC)c1nc(N(COC)COC)nc(N(COC)COC)n1	inactive
O=C1C(N(CO)C(=O)NCO)N(CO)C(=O)N1CO (stereo not given)	inactive
CC(C)c1ccc(C(C)C)cc1	inactive
Nc1nc(N)c2nc(-c3ccccc3)c(N)nc2n1	inactive
C=CC(=O)NCOCCCC	inactive
COc1c2ccoc2cc2oc(=O)ccc12	inactive
O=C1OC(=O)c2c(Cl)c(Cl)c(Cl)c(Cl)c21	inactive
NC1CCCCC1N (stereo not given)	inactive
CC(C=O)Cc1ccc(C(C)(C)C)cc1 (stereo not given)	inactive
OCCOCCOCCOCCOCCO	inactive
COC(=O)CCCCC(=O)OC	inactive
CCN(CC)CCNC(=O)c1ccc(N)cc1	inactive
Cc1ncc(CO)c(CO)c1O	inactive
CC(=O)Nc1ccc(CC(=O)O)cc1	inactive
CC(=O)OC/C=C(\C)CCC=C(C)C	inactive
CCc1cccc(CC)c1N	inactive
Cc1cccc(C)c1[N+](=O)[O-]	inactive
CCCCCCCC(=O)O	inactive
